Experiment [1] can be described thus: NCI Yeast Anticancer Drug Screen. Data for the rad50 strain (AID 155).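 Also: 0% = growth of vehicle-only cultures of the same strain.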 The settings on record: S. cerevisiae rad50 strain growth inhibition, hits give high values. In a few lines: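 Relative growth inhibition (compound vs vehicle) was measured in yeast with a defined repair-gene alteration.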
Experiment [2] can be described thus: NCI Yeast Anticancer Drug Screen. Data for the mec2-1 strain (AID 157). To be noted: S. cerevisiae mec2-1 strain, hits give high values. In a few lines: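 Readout is yeast growth inhibition, normalised to vehicle-treated controls, in the mec2-1 strain exposed to compound.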
A short description of experiment [3]: NCI Yeast Anticancer Drug Screen. Data for the sgs1 mgt1 strain (AID 161).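 Also: 0% = growth of cultures given vehicle only.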 To be noted: S. cerevisiae sgs1 mgt1 strain, hits give high values. In short, it runs like this: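 Compounds are added to genetically altered yeast, and growth is compared with cultures given vehicle alone to give percent inhibition.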
Experiment [4] can be described thus: NCI Yeast Anticancer Drug Screen. Data for the cln2 rad14 strain (AID 165).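 Also: 0% = growth equal to vehicle treated cultures.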 The settings on record: S. cerevisiae cln2 rad14 strain, hits give high values. In short, it runs like this:
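Relative to vehicle controls, growth inhibition of compound-treated cln2 rad14 yeast was recorded.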

Experiment [5] in a line: NCI Yeast Anticancer Drug Screen. Data for the bub3 strain (AID 167). The settings on record: S. cerevisiae bub3 mutant strain, hits give high values. In a few lines: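 Screening used yeast with an engineered genetic alteration affecting cell cycle control. Compound-exposed cultures were compared with vehicle cultures, and reduced growth was taken as inhibition.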
A short description of experiment [6]: NCI Yeast Anticancer Drug Screen. Data for the mlh1 rad18 strain (AID 175). The settings on record: S. cerevisiae mlh1 rad18 strain growth inhibition, hits give high values. In a few lines: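 Test agents were incubated with a yeast strain of defined genotype (DNA damage repair defect). Inhibition of growth was derived by comparison with vehicle-exposed cultures.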

The mark [7] stands for this setting: at 5.0 µM (retest, dose inferred, filed as 0.5).
Where [8] appears, read: at 50.0 µM (retest, dose inferred, filed as 5.0).

The panel holds about 79,000 compounds, 15% with a hit somewhere; the sample as a whole holds those more often. Unmarked numbers belong to inactive results. Activity calls are given as the source filed them. Rule as the data show it: active = growth inhibition above about 70%; inactive = the rest.

For `COC1=CC2=CCC3C(CCC4(C)C3CCC4(C)OC(C)=O)C2(C)CC1` (configuration not stated), the growth inhibition in experiment [1] (setting [7]) was -2%; in experiment [1] (setting [8]) it was 66%; in experiment [1] (at 50.0 µM) it was 51.4%; in experiment [2] (setting [7]), 2%; in experiment [2] (setting [8]), 43%; in experiment [2] (at 50.0 µM), 36.5%. In addition, the growth inhibition in experiment [3] (setting [7]) was 0%; in experiment [3] (setting [8]) it was 82% (active); in experiment [3] (at 50.0 µM), 56.4%; in experiment [4] (setting [7]), 0%; in experiment [4] (setting [8]) it was 35%; in experiment [4] (at 50.0 µM), 30.6%. Moreover, the growth inhibition is -12% in experiment [5] (setting [7]); 24% in experiment [5] (setting [8]); 76.6% (active) in experiment [5] (at 50.0 µM); -2% in experiment [6] (setting [7]); 76% (active) in experiment [6] (setting [8]); 55.5% in experiment [6] (at 50.0 µM).
For `CCCCCCCCC(=O)[O][Hg][c]1ccccc1`, the growth inhibition in experiment [1] (setting [7]) is 99% (active); in experiment [1] (setting [8]) it was 99% (active); in experiment [1] (at 50.0 µM) it was 99.5% (active); in experiment [2] (setting [7]), 100% (active); in experiment [2] (setting [8]) it was 100% (active); in experiment [2] (at 50.0 µM) it was 99.7% (active). Further, the growth inhibition in experiment [3] (setting [7]) is 100% (active); in experiment [3] (setting [8]) it was 99% (active); in experiment [3] (at 50.0 µM) it was 99.7% (active); in experiment [4] (setting [7]), 99% (active); in experiment [4] (setting [8]), 99% (active); in experiment [4] (at 50.0 µM), 99.3% (active). Besides, the growth inhibition was 99% (active) in experiment [5] (setting [7]); 100% (active) in experiment [5] (setting [8]); 99.1% (active) in experiment [5] (at 50.0 µM); 99% (active) in experiment [6] (setting [7]); 100% (active) in experiment [6] (setting [8]); 99.5% (active) in experiment [6] (at 50.0 µM).
In the case of `O=C(COc1ccc(Cl)c(Cl)c1)N(Cc1ccccc1)Cc1ccc[n+](Cc2ccc(Cl)cc2S(=O)(=O)F)c1`, the growth inhibition is 8% in experiment [1] (setting [7]); 84% (active) in experiment [1] (setting [8]); 54% in experiment [1] (at 50.0 µM); 44% in experiment [2] (setting [7]); 42% in experiment [2] (setting [8]); 54.9% in experiment [2] (at 50.0 µM). Further, the growth inhibition in experiment [3] (setting [7]) is 2%; in experiment [3] (setting [8]), 62%; in experiment [3] (at 50.0 µM) it was -0.3%; in experiment [4] (setting [7]), 10%; in experiment [4] (setting [8]) it was 78% (active); in experiment [4] (at 50.0 µM), 50.4%. For the same compound, the growth inhibition in experiment [5] (setting [7]) is 2%; in experiment [5] (setting [8]) it was 82% (active); in experiment [5] (at 50.0 µM), 42.4%; in experiment [6] (setting [7]), 6%; in experiment [6] (setting [8]), 96% (active); in experiment [6] (at 50.0 µM), 60.1%.
On to `O=C1c2ccccc2[Se](=O)N1c1ccccc1` (configuration not stated), for which the growth inhibition was 50% in experiment [1] (setting [7]); 96% (active) in experiment [1] (setting [8]); 93.1% (active) in experiment [1] (at 50.0 µM); 61% in experiment [2] (setting [7]); 99% (active) in experiment [2] (setting [8]); 93.9% (active) in experiment [2] (at 50.0 µM). The growth inhibition in experiment [3] (setting [7]) is 23%; in experiment [3] (setting [8]), 96% (active); in experiment [3] (at 50.0 µM) it was 93% (active); in experiment [4] (setting [7]), 45%; in experiment [4] (setting [8]), 98% (active); in experiment [4] (at 50.0 µM) it was 91.7% (active). For the same compound, the growth inhibition was 72% (active) in experiment [5] (setting [7]); 99% (active) in experiment [5] (setting [8]); 90.8% (active) in experiment [5] (at 50.0 µM); 83% (active) in experiment [6] (setting [7]); 98% (active) in experiment [6] (setting [8]); 90.8% (active) in experiment [6] (at 50.0 µM).
Turning to `c1ccc(NC2=NCCN2)nc1`, the growth inhibition in experiment [1] (setting [7]) was -4%; in experiment [1] (setting [8]) it was 82% (active); in experiment [1] (at 50.0 µM), 14.4%; in experiment [2] (setting [7]), -26%; in experiment [2] (setting [8]) it was 99% (active); in experiment [2] (at 50.0 µM) it was 34.2%. The growth inhibition in experiment [3] (setting [7]) was 11%; in experiment [3] (setting [8]), 70% (active); in experiment [3] (at 50.0 µM), 62.3%; in experiment [4] (setting [7]), 24%; in experiment [4] (setting [8]), 49%; in experiment [4] (at 50.0 µM) it was 0.35%. Also, the growth inhibition was -8% in experiment [5] (setting [7]); 84% (active) in experiment [5] (setting [8]); 25.4% in experiment [5] (at 50.0 µM); -13% in experiment [6] (setting [7]); 98% (active) in experiment [6] (setting [8]); 15.2% in experiment [6] (at 50.0 µM).
As for `Cc1ccc(N=P(c2ccccc2)(c2ccccc2)c2ccccc2)cc1.[I][Hg][I]`, the growth inhibition in experiment [1] (setting [7]) is 99% (active); in experiment [1] (setting [8]) it was 99% (active); in experiment [1] (at 50.0 µM), 94.7% (active); in experiment [2] (setting [7]), 100% (active); in experiment [2] (setting [8]) it was 100% (active); in experiment [2] (at 50.0 µM), 99.7% (active). For the same compound, the growth inhibition in experiment [3] (setting [7]) was 100% (active); in experiment [3] (setting [8]) it was 99% (active); in experiment [3] (at 50.0 µM), 98.9% (active); in experiment [4] (setting [7]) it was 99% (active); in experiment [4] (setting [8]) it was 99% (active); in experiment [4] (at 50.0 µM), 99% (active). The growth inhibition is 99% (active) in experiment [5] (setting [7]); 98% (active) in experiment [5] (setting [8]); 98.3% (active) in experiment [5] (at 50.0 µM); 99% (active) in experiment [6] (setting [7]); 99% (active) in experiment [6] (setting [8]); 99.3% (active) in experiment [6] (at 50.0 µM).
`CS/C([S-])=N/N=C/c1ccccn1.[Cl][Pt+]`: the growth inhibition in experiment [1] (setting [7]) is 1%; in experiment [1] (setting [8]) it was 58%; in experiment [1] (at 50.0 µM) it was 82.2% (active); in experiment [2] (setting [7]) it was 3%; in experiment [2] (setting [8]) it was 80% (active); in experiment [2] (at 50.0 µM), 38%. Moreover, the growth inhibition in experiment [3] (setting [7]) was 20%; in experiment [3] (setting [8]), 96% (active); in experiment [3] (at 50.0 µM) it was 89.6% (active); in experiment [4] (setting [7]) it was -3%; in experiment [4] (setting [8]), 29%; in experiment [4] (at 50.0 µM) it was 9.15%. Also, the growth inhibition in experiment [5] (setting [7]) is -4%; in experiment [5] (setting [8]), 77% (active); in experiment [5] (at 50.0 µM), 19.6%; in experiment [6] (setting [7]), 33%; in experiment [6] (setting [8]), 93% (active); in experiment [6] (at 50.0 µM) it was 64.2%.
`CN(C)C(=S)[S][Sb]([c]1ccccc1)[c]1ccccc1`: the growth inhibition is 97% (active) in experiment [1] (setting [7]); 99% (active) in experiment [1] (setting [8]); 70.6% (active) in experiment [1] (at 50.0 µM); 99% (active) in experiment [2] (setting [7]); 99% (active) in experiment [2] (setting [8]); 83.5% (active) in experiment [2] (at 50.0 µM). The growth inhibition in experiment [3] (setting [7]) was 93% (active); in experiment [3] (setting [8]), 99% (active); in experiment [3] (at 50.0 µM), 90.3% (active); in experiment [4] (setting [7]) it was 89% (active); in experiment [4] (setting [8]), 97% (active); in experiment [4] (at 50.0 µM), 57.1%. The growth inhibition in experiment [5] (setting [7]) is 98% (active); in experiment [5] (setting [8]), 75% (active); in experiment [5] (at 50.0 µM) it was 98.3% (active); in experiment [6] (setting [7]), 99% (active); in experiment [6] (setting [8]) it was 99% (active); in experiment [6] (at 50.0 µM), 90.5% (active).
In the case of `c1cc2c(c(NC3=NCCN3)c1)CCCC2`, the growth inhibition is 12% in experiment [1] (setting [7]); 18% in experiment [1] (setting [8]); -12.2% in experiment [1] (at 50.0 µM); 1% in experiment [2] (setting [7]); -17% in experiment [2] (setting [8]); -18.9% in experiment [2] (at 50.0 µM). For the same compound, the growth inhibition in experiment [3] (setting [7]) was 1%; in experiment [3] (setting [8]) it was 12%; in experiment [3] (at 50.0 µM), -7%; in experiment [4] (setting [7]) it was -21%; in experiment [4] (setting [8]), -4%; in experiment [4] (at 50.0 µM), 33.1%. In addition, the growth inhibition in experiment [5] (setting [7]) was -26%; in experiment [5] (setting [8]), -7%; in experiment [5] (at 50.0 µM), -9.9%; in experiment [6] (setting [7]), 2%; in experiment [6] (setting [8]), 13%; in experiment [6] (at 50.0 µM) it was 7.65%.

Values taken from PubChem BioAssay (NCI).
